Results reported in PubChem BioAssay AID1159580 (chemical genetic matrix, 2015).
Hit rate of the full screen: of about 5,500 compounds, about 2,000 (36%) were called active. Inconclusive results (about 18%) are left out. No stated cut-off is given here; in the data, active means normalized growth mostly below about 0.91 (no sharp cut-off); inconclusive means no clear call, values can overlap the other calls; inactive means mostly above about 0.92. Some of the results follow.

Test: chemical genetic growth profiling, strain panel (AID 1159580);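 further: tested at 20 µM; growth read once vehicle control cultures reached saturation at 30 °C; 1 = growth at the plate median or of vehicle wells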
Settings: growth OD

Measured: normalized growth

CCCCCN=C(N)N/N=C\c1c[nH]c2ccc(OC)cc12
inactive: S. cerevisiae deletion strains, locus YJR043C, strain POL32, stronger effect = lower value 0.989 | S. cerevisiae deletion strains, locus YJR075W, strain HOC1, stronger effect = lower value 0.996 | S. cerevisiae deletion strains, locus YKL009W, strain mrt4, stronger effect = lower value 0.974 | S. cerevisiae deletion strains, locus YKL068W, stronger effect = lower value 0.993 | S. cerevisiae deletion strains, locus YKL085W, strain MDH1 (second series), stronger effect = lower value 0.956 | S. cerevisiae deletion strains, locus YKL085W, strain MDH1, stronger effect = lower value 0.956 | S. cerevisiae deletion strains, locus YKL160W, strain elf1, stronger effect = lower value 1.01 | S. cerevisiae deletion strains, locus YKL190W, strain CNB1, stronger effect = lower value 1.01 | S. cerevisiae deletion strains, locus YKR001C, strain vps1, stronger effect = lower value 1.03 | S. cerevisiae deletion strains, locus YKR026C, strain gcn3, stronger effect = lower value 1.01 | S. cerevisiae deletion strains, locus YKR091W, strain srl3, stronger effect = lower value 0.992 | S. cerevisiae deletion strains, locus YLL001W, strain dnm1, stronger effect = lower value 1.01 | S. cerevisiae deletion strains, locus YLL026W, stronger effect = lower value 1.01 | S. cerevisiae deletion strains, locus YLL041C, strain sdh2, stronger effect = lower value 1 | S. cerevisiae deletion strains, locus YLR027C, strain aat2, stronger effect = lower value 1 | S. cerevisiae deletion strains, locus YLR039C, strain RIC1, stronger effect = lower value 1.08 | S. cerevisiae deletion strains, locus YLR058C, strain SHM2, stronger effect = lower value 0.99 | S. cerevisiae deletion strains, locus YLR102C, strain apc9, stronger effect = lower value 1.02 | S. cerevisiae deletion strains, locus YLR221C, strain rsa3, stronger effect = lower value 0.986 | S. cerevisiae deletion strains, locus YLR258W, strain gsy2, stronger effect = lower value 0.995 | S. cerevisiae deletion strains, locus YLR262C, strain YPT6 (second series), stronger effect = lower value 1.04 | S. cerevisiae deletion strains, locus YLR262C, strain YPT6, stronger effect = lower value 1.01 | S. cerevisiae deletion strains, locus YLR268W, strain sec22, stronger effect = lower value 0.998 | S. cerevisiae deletion strains, locus YLR320W, strain mms22, stronger effect = lower value 0.98 | S. cerevisiae deletion strains, locus YLR330W, strain CHS5, stronger effect = lower value 1.01 | S. cerevisiae deletion strains, locus YLR342W, strain FKS1 (second series), stronger effect = lower value 0.989 | S. cerevisiae deletion strains, locus YLR342W, strain FKS1, stronger effect = lower value 1.01 | S. cerevisiae deletion strains, locus YLR357W, strain rsc2, stronger effect = lower value 0.975 | S. cerevisiae deletion strains, locus YLR370C, strain arc18, stronger effect = lower value 1 | S. cerevisiae deletion strains, locus YLR371W, strain rom2, stronger effect = lower value 1.03 | S. cerevisiae deletion strains, locus YLR384C, strain iki3, stronger effect = lower value 1.02 | S. cerevisiae deletion strains, locus YLR418C, strain cdc73, stronger effect = lower value 0.993 | S. cerevisiae deletion strains, locus YML016C, strain PPZ1, stronger effect = lower value 1 | S. cerevisiae deletion strains, locus YML032C, strain rad52, stronger effect = lower value 1.02 | S. cerevisiae deletion strains, locus YML120C, strain ndi1, stronger effect = lower value 1.01 | S. cerevisiae deletion strains, locus YML124C, strain tub3, stronger effect = lower value 1.02 | S. cerevisiae deletion strains, locus YMR058W, strain fet3, stronger effect = lower value 1.01 | S. cerevisiae deletion strains, locus YMR078C, strain ctf18, stronger effect = lower value 1.03 | S. cerevisiae deletion strains, locus YMR125W, strain sto1, stronger effect = lower value 0.979 | S. cerevisiae deletion strains, locus YMR129W, stronger effect = lower value 1.01 | S. cerevisiae deletion strains, locus YMR205C, strain PFK2, stronger effect = lower value 0.994 | S. cerevisiae deletion strains, locus YMR223W, strain ubp8, stronger effect = lower value 1.01 | S. cerevisiae deletion strains, locus YMR231W, strain pep5, stronger effect = lower value 1.02 | S. cerevisiae deletion strains, locus YMR263W, strain SAP30, stronger effect = lower value 1.01 | S. cerevisiae deletion strains, locus YMR307W, strain GAS1, stronger effect = lower value 0.973 | S. cerevisiae deletion strains, locus YNL067W, strain RPL9B, stronger effect = lower value 0.998 | S. cerevisiae deletion strains, locus YNL071W, strain lat1, stronger effect = lower value 1 | S. cerevisiae deletion strains, locus YNL128W, strain TEP1, stronger effect = lower value 0.995 | S. cerevisiae deletion strains, locus YNL153C, strain GIM3, stronger effect = lower value 1 | S. cerevisiae deletion strains, locus YNL209W, strain ssb2, stronger effect = lower value 1 | S. cerevisiae deletion strains, locus YNL233W, strain BNI4, stronger effect = lower value 0.985 | S. cerevisiae deletion strains, locus YNL248C, strain rpa49, stronger effect = lower value 0.991 | S. cerevisiae deletion strains, locus YNL250W, strain rad50, stronger effect = lower value 1.02 | S. cerevisiae deletion strains, locus YNL271C, strain bni1, stronger effect = lower value 1.02 | S. cerevisiae deletion strains, locus YNL298W, strain CLA4, stronger effect = lower value 1.02 | S. cerevisiae deletion strains, locus YNL307C, strain MCK1, stronger effect = lower value 1.04 | S. cerevisiae deletion strains, locus YNL322C, strain KRE1 (second series), stronger effect = lower value 1.02 | S. cerevisiae deletion strains, locus YNL322C, strain KRE1, stronger effect = lower value 1 | S. cerevisiae deletion strains, locus YNR049C, strain mso1, stronger effect = lower value 1.01 | S. cerevisiae deletion strains, locus YNR052C, strain pop2, stronger effect = lower value 1.03 | S. cerevisiae deletion strains, locus YOL006C, strain TOP1, stronger effect = lower value 0.995 | S. cerevisiae deletion strains, locus YOL012C, strain htz1 1.66 | S. cerevisiae deletion strains, locus YOL147C, strain pex11, stronger effect = lower value 1.03 | S. cerevisiae deletion strains, locus YOR001W, strain rrp6, stronger effect = lower value 0.995 | S. cerevisiae deletion strains, locus YOR061W, strain CKA2, stronger effect = lower value 0.995 | S. cerevisiae deletion strains, locus YOR069W, strain VPS5, stronger effect = lower value 1.01 | S. cerevisiae deletion strains, locus YOR070C, strain gyp1, stronger effect = lower value 1 | S. cerevisiae deletion strains, locus YOR080W, strain dia2, stronger effect = lower value 1 | S. cerevisiae deletion strains, locus YOR083W, strain WHI5, stronger effect = lower value 0.991 | S. cerevisiae deletion strains, locus YOR106W, strain vam3, stronger effect = lower value 0.995 | S. cerevisiae deletion strains, locus YOR136W, strain idh2, stronger effect = lower value 1.03 | S. cerevisiae deletion strains, locus YOR144C, strain elg1, stronger effect = lower value 1.01 | S. cerevisiae deletion strains, locus YOR184W, strain ser1, stronger effect = lower value 1.02 | S. cerevisiae deletion strains, locus YOR265W, strain rbl2, stronger effect = lower value 1.01 | S. cerevisiae deletion strains, locus YOR270C, strain vph1, stronger effect = lower value 1.05 | S. cerevisiae deletion strains, locus YOR290C, strain snf2, stronger effect = lower value 0.984 | S. cerevisiae deletion strains, locus YOR316C, strain cot1, stronger effect = lower value 1.02 | S. cerevisiae deletion strains, locus YPL051W, strain arl3, stronger effect = lower value 1 | S. cerevisiae deletion strains, locus YPL055C, strain LGE1, stronger effect = lower value 0.993 | S. cerevisiae deletion strains, locus YPL078C, strain atp4, stronger effect = lower value 1.03 | S. cerevisiae deletion strains, locus YPL106C, strain sse1, stronger effect = lower value 1.01 | S. cerevisiae deletion strains, locus YPL240C, strain hsp82, stronger effect = lower value 1 | S. cerevisiae deletion strains, locus YPL241C, strain CIN2, stronger effect = lower value 1.05 | S. cerevisiae deletion strains, locus YPR119W, strain clb2, stronger effect = lower value 1.02 | S. cerevisiae deletion strains, locus YPR141C, strain kar3, stronger effect = lower value 1.02 | S. cerevisiae deletion strains, locus YPR163C, strain tif3, stronger effect = lower value 1.02 | S. cerevisiae deletion strains, locus YPR167C, strain met16, stronger effect = lower value 1.02 | S. cerevisiae deletion strains, strain wtn01, stronger effect = lower value 1.01 | S. cerevisiae strains, strain wild type, stronger effect = lower value 1
